# Compound activity: PubChem, several laboratories
# Most compounds without a hit are left out; they make up all but 3.3% or so of the library.
# Smad3 FoxH1 inh – blocks human Smad3 binding to FoxH1 peptide; P84022; TR-FRET Smad3/Dy647-FoxH1 peptide binding, europium anti-His; inhibition, % at 25 µM; 0.29% of 88,000 active;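 active = compounds that reduce the energy-transfer binding signal between the protein and its labelled peptide by more than half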;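 also: 0% = Smad3 plus labelled peptide maximal FRET and 100% = peptide-only background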
# Target sequence (P84022 whole entry, looked up): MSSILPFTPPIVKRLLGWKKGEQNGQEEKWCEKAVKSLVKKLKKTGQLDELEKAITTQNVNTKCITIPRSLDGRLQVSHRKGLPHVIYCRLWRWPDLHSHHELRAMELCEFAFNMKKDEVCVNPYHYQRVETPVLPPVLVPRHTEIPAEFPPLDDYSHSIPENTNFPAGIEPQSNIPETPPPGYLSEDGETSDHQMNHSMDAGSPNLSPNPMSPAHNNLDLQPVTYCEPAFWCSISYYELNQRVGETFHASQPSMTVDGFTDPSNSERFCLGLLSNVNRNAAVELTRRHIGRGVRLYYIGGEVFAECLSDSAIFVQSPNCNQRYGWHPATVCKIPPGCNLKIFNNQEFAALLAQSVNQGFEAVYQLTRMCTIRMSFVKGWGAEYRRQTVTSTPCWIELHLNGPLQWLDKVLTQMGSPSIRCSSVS
# Candida biofilm – kills Candida albicans biofilms | C. albicans biofilm + clotrimazole, Alamar Blue | inhibition, % at 6 µM | 0.14% of 85,000 active | AID 834;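 active = inhibition above 20%; inactive = inhibition below 20%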;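 also: preformed 24 hr biofilms exposed to compound for 48 hr; 0% = biofilm without compound and 100% = blank killed by clotrimazole plus chlorhexidine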
# ERb coact inh – ER-beta (human) coactivator binding inhibition | TR-FRET ER-beta LBD / SRC1-Cy5 peptide binding; receptor agonist-loaded with 1 µM estradiol | inhibition, % at 25.6 µM | 1.3% of 86,000 active;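 active = compounds whose percent inhibition of the receptor-coactivator binding signal exceeds about 50% in the single-dose screen, limit read from the data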;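 also: 0% = receptor plus peptide wells without compound and 100% = peptide-only wells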
# FAK inh – inhibitors of human focal adhesion kinase | inhibition, %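 (tested at 7 µM)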 | 0.84% of 97,000 active | Q05397 | AID 727 | biochemical FAK kinase activity assay; in the data active = inhibition above about 19%;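 also: 0% = DMSO and 100% = reference compound high control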
# ERa SRC1 pot – enhances coactivator binding to human estrogen receptor alpha; TR-FRET ERalpha-LBD/SRC-Cy5 coactivator binding, 2 h; 100 = basal binding, no effect; coactivator binding (% of control), % at 25.6 µM; 1.3% of 86,000 active; AID 639; in the data active = activity above about 200%;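 also: binding measured in presence of low estradiol as agonist stimulus; 0% = peptide alone without receptor and 100% = receptor with peptide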
# ERa coact inh – blocks coactivator binding to human estrogen receptor alpha; TR-FRET ER-alpha LBD / SRC-1 peptide, estradiol-bound; inhibition, % at 25.6 µM; 1.7% of 86,000 active; in the data active = inhibition above about 50%;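 also: 0% = receptor plus peptide control and 100% = peptide only without receptor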
# The depositor's hits bear a star; / = no result shown; [ ] = another dose, or the depositor's remark.
SMILES,Smad3 FoxH1 inh,Candida biofilm,ERb coact inh,FAK inh,ERa SRC1 pot,ERa coact inh
O=C(CN(CC1CCCO1)C(=O)CNS(=O)(=O)c1ccc(Cl)cc1)NCC1CCCO1 (centres undefined),13.0,6.5,10.0,-4.0,107.9,22.1
Cc1sc2nc3c4ccccc4c(NCc4ccco4)nn3c(=O)c2c1C,7.2,/,31.7,-5.8,82.3,55.8*[fluorescence artefact?]
O=C1OC(Nc2ccc3c(c2)OCO3)c2ccccc21 (centres undefined),5.2,8.6,52.0*,6.3,73.9,34.9
CC(=O)C1=C(C)Nc2ncnn2C1c1ccc(Cl)cc1Cl (centres undefined),14.9,5.8,-12.9,5.7,117.8,-2.5
Cc1ccc(-n2nc3ccc(NC(=O)c4ccco4)cc3n2)cc1,0.9,2.1,46.5,13.1,195.6,71.1*[fluorescence artefact?]
CCOC(=O)c1cc(C#N)c(SCC(=O)c2cc(C#N)c(SC)nc2C)nc1C,-5.2,3.2,31.8,/,287.8*,34.7
NC(N)=Nc1ccc(-c2ccc(N=C(N)N)cc2)cc1,5.3,/,/,/,/,/
NCCSS(=O)(=O)CCN,61.9*,/,/,/,/,/
Cc1cccc2sc(NC(=O)CSCc3ccccc3)nc12,0.8,49.8*,-5.4,0.5,100.6,-2.4
CN(Cc1cc(Br)cc(Br)c1O)Cc1c(O)ccc2ccccc12,7.2,/,/,/,/,/
O=C1c2ccccc2C(=O)c2c(Nc3cc4c5c(ccc6c7ccc8c9c(cc(Nc%10cccc%11c%10C(=O)c%10ccccc%10C%11=O)c(c3c56)c97)-c3ccccc3C8=O)C(=O)c3ccccc3-4)cccc21,73.4*,/,/,/,/,/
Cc1ccnc(NS(=O)(=O)c2ccc(N=[N+]=[N-])cc2)n1,-5.1,/,/,/,/,/
COc1ccc(-n2c(SCCC#N)nnc2-c2cc(Cl)ccc2OC)cc1Cl,8.6,4.4,45.6,-2.5,398.6*[fluorescence artefact?],47.1
O=C1CSC(c2c(F)cccc2Cl)N1c1cccc(F)c1 (centres undefined),1.7,8.0,-6.7,5.4,98.3,-5.2
O=C1c2ccsc2SCCN1Cc1ccc(Cl)cc1,-18.1,12.1,55.9*[fluorescence artefact?],-0.2,76.3,15.5
CCCCNC(=O)CSc1nc2ccccc2c(=O)n1CC1COc2ccccc2O1 (centres undefined),-0.3,8.7,10.5,-0.1,114.4,17.6
COc1ccc(S(=O)(=O)NCc2cn3c(C)csc3n2)cc1F,-3.0,21.3*,-2.8,-0.2,114.7,-7.2
Cc1cc(C)nc(NS(=O)(=O)c2ccc(NC(=O)c3ccco3)cc2)n1,5.6,4.2,68.8*[fluorescence artefact?],1.9,102.5,-5.3
O=C(NCc1ccc2c(c1)OCO2)c1ccc(CN2CCOCC2)cc1,-4.0,6.7,2.5,0.0,101.2,-8.5
N#CCCn1cnc2c(=S)nc[nH]c21,6.3,1.1,-5.9,3.8,109.8,-6.4
Cc1nc2cc(-c3ccccc3)nn2c(C)c1CCC(=O)NCc1ccco1,0.8,4.6,10.3,-6.7,97.6,79.8*[fluorescence artefact?]
Sc1ccc2ccccc2c1CNCc1ccccc1,-6.0,/,/,/,/,/
CO[C@@H]1/C=C\O[C@]2(C)Oc3c(C)c(O)c4c(O)c(c(CN5CCN(C)CC5)c(O)c4c3C2=O)NC(=O)C(C)=C/C=C\[C@@H](C)[C@@H](O)[C@H](C)[C@@H](O)[C@H](C)[C@H](OC(C)=O)[C@@H]1C,6.5,/,/,/,/,/
O=C(Nc1ccncc1)c1ccc2c(c1)C(=O)N(C1CCCCC1)C2=O,-9.7,1.6,14.6,1.6,95.8,15.6
COc1cc(OC)cc(C(=O)Nc2ccc(-c3nc4ccccc4o3)cc2)c1,-11.2,3.6,5.7,-1.9,96.7,-2.2
SMILES,Smad3 FoxH1 inh,Candida biofilm,ERb coact inh,FAK inh,ERa SRC1 pot,ERa coact inh
CCOc1ccc(Cn2nnc(C(=O)NCc3ccc(OC)cc3)c2N)cc1,11.2,5.1,6.7,-3.1,227.7*,2.4
Cn1c(N2CCCCC2)cc(=O)n(C)c1=O,-1.9,6.3,96.2*[fluorescence artefact?],2.1,103.9,-13.5
CC(C)(C[C@@]1(C)NC(=O)NC1=O)OCc1ccccc1,1.5,/,/,/,/,/
CN1CCN(Cc2c(O)ccc3occ(C(=O)c4ccccc4)c23)CC1,12.9,3.9,-3.1,5.8,110.1,-4.0
Cc1nc(SCC(=O)Nc2c(C)nn(C)c2C)c2cnn(-c3ccccc3)c2n1,3.0,2.5,-16.2,3.9,127.9,2.2
CCCCCc1nnc(NC(=O)Cc2cccs2)s1,1.6,-0.9,82.0*,17.3,20.2,94.2*[fluorescence artefact?]
CC(CCC(=O)O)(c1cc(Br)c(O)c(Br)c1)c1cc(Br)c(O)c(Br)c1,43.7,/,/,/,/,/
